Most compounds without a hit are left out; they make up all but 5.7% or so of the library.
FAS-TE inh – FAS thioesterase domain inhibitors, primary screen, biochemical, fluorescence intensity, uHTS. inhibition, % at 15 µM. 0.67% of 360,000 active. recombinant FAS-TE, OMFH fluorogenic substrate, fluorescence endpoint. Fatty acid synthase (Homo sapiens), P49327;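 active means compounds whose normalised, plate-corrected inhibition of enzyme fluorescence in the single-dose primary screen is 50% or more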;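 further: 0% = DMSO with enzyme and 100% = substrate without enzyme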
Target sequence (P49327 whole entry, looked up, the tested form may be a part): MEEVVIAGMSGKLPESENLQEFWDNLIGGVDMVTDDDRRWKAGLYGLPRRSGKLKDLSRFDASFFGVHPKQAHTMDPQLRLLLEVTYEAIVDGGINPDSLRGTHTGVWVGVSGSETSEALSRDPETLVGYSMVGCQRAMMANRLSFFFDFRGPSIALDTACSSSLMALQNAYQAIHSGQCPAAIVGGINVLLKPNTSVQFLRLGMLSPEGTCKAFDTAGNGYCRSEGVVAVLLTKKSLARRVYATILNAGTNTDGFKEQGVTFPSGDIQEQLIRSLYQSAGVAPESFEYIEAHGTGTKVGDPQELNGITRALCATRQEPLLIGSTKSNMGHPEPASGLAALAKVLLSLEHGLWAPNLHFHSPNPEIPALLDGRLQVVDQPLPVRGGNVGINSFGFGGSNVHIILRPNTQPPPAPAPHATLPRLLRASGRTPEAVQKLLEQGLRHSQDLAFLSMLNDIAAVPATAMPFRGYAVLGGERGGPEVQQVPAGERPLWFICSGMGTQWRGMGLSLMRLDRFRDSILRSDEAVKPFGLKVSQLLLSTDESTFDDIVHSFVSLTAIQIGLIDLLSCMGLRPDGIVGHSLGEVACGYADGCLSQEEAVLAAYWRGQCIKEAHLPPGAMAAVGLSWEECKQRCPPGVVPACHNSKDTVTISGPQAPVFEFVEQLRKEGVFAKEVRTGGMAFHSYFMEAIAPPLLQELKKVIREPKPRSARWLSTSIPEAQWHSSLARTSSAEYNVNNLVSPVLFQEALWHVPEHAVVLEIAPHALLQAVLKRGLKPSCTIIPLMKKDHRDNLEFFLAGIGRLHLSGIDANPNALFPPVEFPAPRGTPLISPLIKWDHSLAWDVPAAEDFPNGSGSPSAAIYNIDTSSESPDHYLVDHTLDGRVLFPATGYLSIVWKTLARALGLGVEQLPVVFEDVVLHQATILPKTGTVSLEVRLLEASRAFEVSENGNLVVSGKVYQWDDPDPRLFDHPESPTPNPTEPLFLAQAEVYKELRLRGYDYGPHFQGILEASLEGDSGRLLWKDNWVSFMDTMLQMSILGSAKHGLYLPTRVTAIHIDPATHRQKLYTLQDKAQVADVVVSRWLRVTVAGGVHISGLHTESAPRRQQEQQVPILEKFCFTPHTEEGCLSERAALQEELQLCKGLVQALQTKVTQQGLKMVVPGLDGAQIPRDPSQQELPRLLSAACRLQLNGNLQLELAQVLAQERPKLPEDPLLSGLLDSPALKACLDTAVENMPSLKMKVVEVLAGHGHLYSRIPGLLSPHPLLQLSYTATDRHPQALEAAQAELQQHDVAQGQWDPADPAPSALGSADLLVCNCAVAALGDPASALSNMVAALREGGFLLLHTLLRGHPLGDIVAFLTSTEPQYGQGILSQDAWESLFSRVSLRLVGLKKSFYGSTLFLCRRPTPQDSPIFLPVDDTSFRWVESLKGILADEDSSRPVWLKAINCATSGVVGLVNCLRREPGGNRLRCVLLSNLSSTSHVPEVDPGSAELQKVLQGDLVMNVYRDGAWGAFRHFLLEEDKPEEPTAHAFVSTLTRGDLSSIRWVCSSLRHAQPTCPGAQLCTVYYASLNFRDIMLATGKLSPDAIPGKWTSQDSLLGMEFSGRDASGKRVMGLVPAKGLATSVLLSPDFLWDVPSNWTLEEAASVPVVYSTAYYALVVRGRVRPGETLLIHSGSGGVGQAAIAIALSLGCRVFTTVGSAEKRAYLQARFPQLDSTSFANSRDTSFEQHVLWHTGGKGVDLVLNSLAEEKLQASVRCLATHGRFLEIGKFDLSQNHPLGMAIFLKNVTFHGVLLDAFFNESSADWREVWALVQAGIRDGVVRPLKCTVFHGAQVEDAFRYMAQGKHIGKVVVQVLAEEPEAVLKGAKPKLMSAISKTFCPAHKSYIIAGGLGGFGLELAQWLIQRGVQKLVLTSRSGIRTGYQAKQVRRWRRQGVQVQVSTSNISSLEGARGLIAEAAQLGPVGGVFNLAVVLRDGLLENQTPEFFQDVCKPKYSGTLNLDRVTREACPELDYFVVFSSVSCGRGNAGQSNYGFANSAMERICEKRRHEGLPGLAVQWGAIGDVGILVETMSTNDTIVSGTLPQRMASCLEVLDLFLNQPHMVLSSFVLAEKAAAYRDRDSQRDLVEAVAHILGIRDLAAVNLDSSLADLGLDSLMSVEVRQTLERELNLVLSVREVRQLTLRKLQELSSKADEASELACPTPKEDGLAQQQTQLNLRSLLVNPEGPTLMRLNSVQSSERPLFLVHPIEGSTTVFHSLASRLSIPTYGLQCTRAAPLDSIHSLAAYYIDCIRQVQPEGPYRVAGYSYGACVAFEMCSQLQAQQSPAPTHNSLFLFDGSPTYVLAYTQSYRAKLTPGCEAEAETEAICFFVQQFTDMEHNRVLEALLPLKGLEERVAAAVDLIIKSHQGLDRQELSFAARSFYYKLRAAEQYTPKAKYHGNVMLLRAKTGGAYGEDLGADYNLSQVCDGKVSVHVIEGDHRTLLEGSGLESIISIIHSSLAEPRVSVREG
NR3A LBD binder – binders of NR3A ligand-binding domain, primary screen, biophysical, differential scanning fluorimetry, uHTS; AID 1259313, 2017; Glutamate receptor ionotropic, NMDA 3A (GRIN3A) ligand-binding domain; Tm shift relative to glycine control, % at 25 µM; 2.5% of 340,000 active; NR3A LBD differential scanning fluorimetry, Tm shift; 0% = protein alone, 100% = glycine-bound protein;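 active means melting temperature shift of at least 10% of the positive control shift, at one fixed dose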
Myeloid diff MLP – induction of myeloid progenitor differentiation, primary screen, cell-based, flow cytometry, MLPCN library. calls only at 10 µM. 1% of 360,000 active. ER-HoxA9 myeloid progenitors, lysozyme-GFP differentiation. AID 624256, 2012;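 active means normalized GFP-positive differentiation at or above the plate's own cutoff, the solvent-only control mean plus 3 SD; inconclusive means no clear call, values can overlap the other calls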;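 further: cells exposed to compound for four days before flow analysis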
MPTP inh – mitochondrial permeability transition pore inhibitors, primary screen, biochemical, isolated mouse mitochondria, absorbance; Ca2+ swelling absorbance, 30 min; inhibition, % at 10 µM; 1.4% of 360,000 active; AID 602449, 2012;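 active means inhibition of 50% or more, scaled per plate between neutral and stimulator controls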;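 further: 0% = DMSO wells given calcium and 100% = 1 mM EGTA wells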
rCAG binder – binders of r(CAG) RNA repeats, primary screen, biochemical, fluorescence; inhibition, % at 3 µM; 1.3% of 370,000 active; r(CAG) RNA repeat, TO-PRO-1 dye displacement fluorescence;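 active means inhibition above the plate cutoff, the mean of all test compounds on that plate plus 3 SD, cut at about 35% in these data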;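 further: 0% = DMSO alone and 100% = 100 µM mitoxantrone as full dye displacement; higher means more dye released from RNA so lower well fluorescence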
Rh123 counter – fluorescence retest of MPTP screen hits in isolated mitochondria, single concentration | shares compounds with MPTP inh | membrane potential, Rhodamine 123 fluorescence | inhibition, % at 10 µM | 78% of 5,000 active | AID 624504, 2012; in the data active means inhibition above about 22%;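 further: 0% = DMSO vehicle and 100% = positive control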
MPTP abs DR – mitochondrial permeability transition pore inhibitors, dose response, biochemical, absorbance, uHTS hits; AID 651561, 2012; shares compounds with MPTP inh; isolated mitochondria swelling; 58% of 780 active; IC50, µM; in the data active means IC50 below about 20 µM
MPTP cs DR – fluorescent counter-screen in isolated mitochondria, dose response, counter-screen for MPTP inhibitor project, biochemical, fluorescence, uHTS hits; IC50, µM; 49% of 780 active; isolated mitochondria counterscreen, fluorescence read-out; shares compounds with MPTP inh; in the data active means IC50 below about 80 µM
* marks the source's active call; other numbers are inactive results; i = inactive; ? = inconclusive; · = no result shown; + = active, no number; ! = not active in a repeat.

SMILES	FAS-TE inh	NR3A LBD binder	Myeloid diff MLP	MPTP inh	rCAG binder	Rh123 counter	others
CC(C)CN1C(=S)SC(C)(C)C1n1oc(=O)n(-c2ccc(Cl)cc2)c1=O (centres undefined)	14	11*	i	88*	·	95*
CC(C)(C)N/N=C/c1cc(Cl)cc([N+](=O)[O-])c1O	3	-19	i	93*	24	54*
O=C(Nc1nnc(C(F)(F)F)s1)C1COc2ccccc2O1 (centres undefined)	-1	-6	i	84*	3	78*
CSc1ccccc1C(=O)C1CCCN(C(=O)NC(C)C)C1 (centres undefined)	-3	-1	i	0	-6	·
Cc1ccccc1C(=O)Nc1ccc(C(=O)N/N=C/c2ccncc2)cc1	-3	-1	i	-2	2	·
O=C(/C(=N\Nc1ccc(Br)cc1)Sc1nnnn1-c1ccccc1)c1ccccc1	10	20*	i	90*	30	74*
Cc1nn(-c2ccccc2)c2sc(C(=O)NCCc3ccc(Cl)cc3)cc12	·	·	·	·	9	·
C/C=C(\C)CN1CCC(Oc2ccc(C(=O)NCc3ccccn3)cc2)CC1	-2	-2	i	0	-8	·
COC(=O)[C@]12C[C@H](CC(=O)N3CCCCC3)C(=O)N(Cc3ccc(Cl)cc3Cl)C1=C[C@H](C(C)C)O[C@@H]2C1CC1	·	·	·	·	1	·
COc1ccc2nc3cc(Cl)ccc3c(Nc3cc(CN4CCCC4)c(O)c(CN4CCCC4)c3)c2n1	-3	·	?	72*	15	-26
c1csc(CNc2nc(-c3cccs3)nc3ccccc23)c1	24	10	i	3	8	·
CC(C)[C@H](NC(=O)c1ccccc1)C(=O)N1CCC[C@H]1C(=O)NCCc1ccccc1Cl	·	·	·	·	1	·
Cc1ccc(-c2csc(N3CCC(C(N)=O)CC3)n2)cc1	1	-1	i	0	1	·
Cc1cc([N+](=O)[O-])ccc1NC(=O)Nc1ccc(F)cc1F	22	1	i	98*	1	78*
Cc1nc(N)nc(N)c1-c1ccc(Cl)c(Cl)c1	-2	2	?	-3	0	·
COc1ccc(-c2cn(Cc3ccc(C(=O)NCc4ccc(C)cc4)cc3)c(C(C)N)n2)cc1 (centres undefined)	-24	-6	i	75*	0	-20	MPTP abs DR=10*;MPTP cs DR=>80
CCCC(C)NC(=O)COc1ccc(Sc2ccc(OCC(=O)NC(C)CCC)cc2)cc1 (centres undefined)	1	4	i	78*	-4	34*
CCN(CC)CCN1C(=O)C(O)=C(C(=O)c2cc3cccc(OC)c3o2)C1c1cccs1 (centres undefined)	·	1	·	·	·	·
Fc1ccc(NC(=S)NNc2ncc(C(F)(F)F)cc2Cl)c(F)c1	4	-8	i	94*	-1	94*
COc1ccc(OC)c(C(=O)COC(=O)c2cc(C)oc2C)c1	19	5	i	60*	-1	-8	MPTP abs DR=10*;MPTP cs DR=>80
O=C(Nc1cc(Cl)cc(Cl)c1)N1CCCC1	-3	-2	i	98*	3	93*
O=C(Nc1ccc(Br)cc1)c1ccc(F)c(S(=O)(=O)NCc2cccs2)c1	27	18*	i	97*	12	94*
CCOC(=O)C(CC(=O)O)=C(c1ccccc1)c1ccccc1	-4	1	i	0	3	·
CCCCN1C(=O)NC(c2ccc(OC)cc2)C(C(=O)OCc2ccccc2)=C1C (centres undefined)	22	-1	i	0	-7	·
Cc1cc(N/N=C/c2c(O)ccc3ccccc23)nc(-c2ccccc2O)n1	30	14*	i	66*	16	52*
SMILES	FAS-TE inh	NR3A LBD binder	Myeloid diff MLP	MPTP inh	rCAG binder	Rh123 counter	others
COC(=O)c1cccc(NC(=S)Nc2ccc(Cl)c(Cl)c2)c1	22	23*	i	80*	5	91*
O=C(N/N=C/c1ccc([N+](=O)[O-])s1)C(O)c1ccccc1 (centres undefined)	-7	-1	i	2	1	·
CS(=O)(=O)c1ccc(Nc2nc(C(N)Cc3ccc(Cl)cc3)cs2)cc1 (centres undefined)	-4	·	i	25	9	·
S=C(NCc1ccc(Cl)cc1Cl)NC1CCCCC1	20	32*	i	106*	-1	85*
C=CCN1C(=O)S/C(=C/c2ccc(Sc3nc4ccccc4[nH]3)o2)C1=O	-2	-1	i	91*	6	88*
CCOC(=O)c1cc2c(ccn2C)n1CC(=O)N(Cc1ccccc1)c1ccc(F)cc1	0	-4	i	-1	-1	·
O=C(N/N=C/c1cc([N+](=O)[O-])ccc1O)c1cc(-c2ccccc2)nc2ccccc12	36	21*	?	98*	8	50*
COCC(C)n1c(-c2ccc3c(c2)NC(=O)CO3)csc1=Nc1ccc(OC(F)F)cc1 (centres undefined)	25	-11	+!	70*!	7	54*
Cc1nc(C)c(-c2csc(Nc3ccc(N)cc3)n2)s1	0	-3	i	0	15	·
COc1cc(NC(=O)CSc2ncnc3c2cnn3Cc2ccccc2)cc(OC)c1	25	-3	i	54*	8	28*
CCN(CC)C(=O)CC[C@H]1CC[C@]2(CCCN(Cc3ccc(Br)cc3)C2)O1	·	·	·	·	0	·
CSc1nc(N)nc(SCC(=O)Nc2cccc(F)c2)c1C#N	40	26*	i	93*	10	87*
N#C/C(=C(/O)c1ccc2c(c1)OCO2)c1nc2cc(C(F)(F)F)ccc2s1	7	4	i	84*	29	94*
O=C(CCCN1C(=O)/C(=C\c2cccs2)SC1=S)Nc1cc([N+](=O)[O-])ccc1O	9	23*	i	74*	5	64*
Cc1ccc(C)c(Nc2cc(C)nc(-c3ccccc3O)n2)c1	27	5	?	0	-1	·
O=[N+]([O-])c1ccc(NC(=S)N2CCN(c3ccccc3)CC2)cc1	19	-8	i	72*	2	84*
O=C(NCc1ccc(F)cc1)Nc1cccc(Cl)c1	26	-5	i	85*	1	93*
O=C(Nc1cccc(Cl)c1)Nc1nccs1	-1	31*	i	72*	11	92*
Cc1ccc([N+](=O)[O-])cc1N=Nc1c(-c2ccc([N+](=O)[O-])cc2)[nH]n(C(N)=S)c1=O	30	30*	i	99*	·	69*
CCOc1ccc(NC(=O)CN(C)C(=O)c2ccc(C)o2)cc1OCC	-6	-1	i	-2	0	·

Screening data as filed in PubChem BioAssay.
